Assay results as given in PubChem BioAssay.
Unmarked numbers belong to inactive results. No rule for the calls is given here.

System: Aerobactin synthetase IucA (Klebsiella pneumoniae hvKP1)
Test: IucA enzyme inhibition, primary screen, biochemical, Spectrum library (AID 1346200);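 also: 100% = wells without compound and 0% = wells lacking enzyme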
Conditions: malachite green pyrophosphate, A620, at 8 µM, active compounds read low

Row | Compound | activity remaining [%]
1 | CC(C)[N+]1(C)C2CC[C@@H]1CC(OC(=O)C(CO)c1ccccc1)C2 (stereo not given in full) | 109
2 | C=CCS(=O)C[C@H](N)C(=O)O (stereo not given in full) | 125
3 | O=C(O[C@@H]1Cc2c(O)cc(O)cc2O[C@@H]1c1cc(O)c(O)c(O)c1-c1c([C@H]2Oc3cc(O)cc(O)c3C[C@H]2O)cc(O)c(O)c1O)c1cc(O)c(O)c(O)c1 | 119
4 | CC1=CC2C(C(C)C)CCC(C)(O)C2CC1 (stereo not given) | 89.3
5 | CCOC(=O)C(C)(N)Cc1ccc(O)c(O)c1 (stereo not given) | 105
6 | O=C(/C=C/c1ccc(O)cc1)c1ccccc1O | 109
7 | CC(C)=CC1C(C(=O)O)C1(C)C (stereo not given) | 121
8 | CC[C@@H](C(=O)C(C)[C@@H](O)[C@H](C)CCc1ccc(C)c(O)c1C(=O)O)C1OC(CC)(C2CC[C@](O)(CC)[C@H](C)O2)C[C@@H]1C (stereo not given in full) | 111
9 | O=C1C(O)=C(O)C(=O)C(O)=C1O | 125
10 | C[C@H]1O[C@H](O[C@H]2[C@H](O)[C@@H](O)[C@@H](O[C@H]3[C@H](O)[C@@H](O)C(O)O[C@@H]3CO)O[C@@H]2CO)[C@H](O)[C@@H](O)[C@@H]1N[C@H]1C=C(CO)[C@@H](O)[C@H](O)[C@H]1O (stereo not given in full) | 107
11 | CC1=CC(=O)C2C(C)(C)CCC[C@]2(C)[C@@]1(O)CCc1ccoc1 (stereo not given in full) | 105
12 | NC(=O)N1c2ccccc2CC(=O)c2ccccc21 | 123
13 | CC(=O)Oc1cc2c(c(C)c1OC(C)=O)CC=C1[C@@]2(C)CC[C@@]2(C)C3C[C@](C)(C(=O)O)CC[C@]3(C)CC[C@]12C (stereo not given in full) | 95.9
14 | O=C(OCc1ccccc1)c1ccccc1 | 108
15 | O=C(O)c1cc(=O)c2c(OCC(O)COc3cccc4oc(C(=O)O)cc(=O)c34)cccc2o1 | 115
16 | COc1ccc(-c2cc(=O)c3c(O)cc(O[C@@H]4O[C@H](CO[C@H]5O[C@H](C)[C@@H](O)[C@H](O)[C@@H]5O)[C@@H](O)[C@H](O)[C@H]4O)cc3o2)cc1O | 90.7
17 | Cc1[nH]ccc2c1[nH]c1cc(=O)ccc12 | 118
18 | COC1=CC(=O)C(O)=C/C1=C\C=C\c1ccccc1 | 106
19 | O=C1CC(c2ccccc2)Oc2ccccc21 (stereo not given) | 125
20 | Cn1nnnc1SCC1=C(C(=O)O)N2C(=O)C(NC(=O)C(O)c3ccccc3)C2SC1 (stereo not given) | 121

Row | Compound | activity remaining [%]
21 | CC(=O)Oc1c(C)c(C)c2c(c1C)CCC(C)(CCCC(C)CCCC(C)CCCC(C)C)O2 (stereo not given) | 96.6
22 | O=C1c2ccc(O)c(O)c2C(=O)c2c(O)ccc(O)c21 | 125
23 | COC1C(O)C(O)C(O)[C@@H](O)C1O (stereo not given in full) | 106
24 | CC(CCC(=O)O)[C@H]1CCC2C3CC[C@@H]4C[C@H](O)CC[C@]4(C)C3C[C@H](O)[C@@]21C (stereo not given in full) | 116
25 | CC(=O)[C@H]1CCC2C3CC=C4C[C@@H](O)CC[C@]4(C)C3CC[C@@]21C (stereo not given in full) | 99.4
26 | CO[C@@]1(NC(=O)Cc2cccs2)C(=O)N2C(C(=O)O)=C(COC(N)=O)CS[C@@H]21 | 108
27 | C=C1C2CC[C@@]3(C)[C@H](c4ccoc4)OC(=O)C[C@]13O[C@H]1C[C@H](OC(C)=O)C(C)(C)[C@H](CC(=O)OC)[C@@]21C | 98.7
28 | O=c1cc(-c2ccccc2)oc2cc(O)c(O)c(O)c12 | 122
29 | CC(=O)O[C@@H]1CC2C(C)(C)[C@H](O)CC[C@]2(C)C2CC[C@@]3(C)[C@H](c4ccoc4)OC(=O)C4OC43[C@@]21C (stereo not given in full) | 122
30 | Oc1cc2c(cc1O)C1c3ccc(O)c(O)c3OCC1(O)C2 (stereo not given) | 109
31 | C[C@H]1[C@H](C)CC[C@]2(C(=O)O)CC[C@]3(C)C(=CCC4[C@@]5(C)C[C@@H](O)[C@H](O)[C@@](C)(CO)C5CC[C@]43C)[C@H]12 (stereo not given in full) | 102
32 | COc1cc2c(cc1O)[C@@H](Cc1ccc(O)cc1)[N+](C)(C)CC2 | 75.4
33 | CC(C)c1c(O)ccc2c1CCC1[C@@](C)(C=O)CCC[C@]21C (stereo not given in full) | 99.8
34 | Cc1cccc(Nc2ccccc2C(=O)O)c1C | 111
35 | COc1ccc2c(c1)OC1(O)COc3cc(OC)c(OC)cc3C1=C2 (stereo not given) | 107
36 | CC(Cc1ccc(O)c(O)c1)(NN)C(=O)O (stereo not given) | 111
37 | CC(=O)O[C@H]1CC[C@@]2(C)C(=CC(=O)C3C4CCC(C(C)CCCC(C)C)[C@@]4(C)CCC32)C1 (stereo not given in full) | 123
38 | O=C1CC(c2ccc(O)c(O)c2)Oc2cc(O)cc(O)c21 (stereo not given) | 109
39 | CN(Cc1cc(Br)cc(Br)c1N)C1CCCCC1 | 112
40 | CCCC1O[C@@H]2CC3C4CCC5=CC(=O)C=CC5(C)C4[C@@H](O)CC3(C)[C@]2(C(=O)CO)O1 (stereo not given in full) | 115
